Here are results for 3 compounds from the supplement of paper PMC13380429.

Assay [1] deals with Vero E6 infected with SARS-CoV-2. Briefly: morphology score (similarity to uninfected cells); higher = more like uninfected cells. The conditions noted are these: 24 h.
Assay [2] has the same test system. Briefly: SARS-CoV-2 infection rate relative to infected DMSO; higher = more infection, active = 60 or less. The settings on record: 24 h.

For `COC(=O)C1=C(C)NC(C)=C(C(=O)OC(C)C)[C@@H]1c1cccc2nonc12` [isradipine] (10 µM), the morphology score in assay [1] was -0.0665. The SARS-CoV-2 infection rate in assay [2] is 104% (inactive).
With `COc1ccccc1CC(=N)N1C[C@@H]2C(=O)CCC(c3ccccc3)(c3ccccc3)[C@@H]2C1` (10 µM), the morphology score in assay [1] was -0.184. Moreover, the SARS-CoV-2 infection rate in assay [2] was 110% (inactive).
Compound `CC(=O)OCC(=O)[C@@]1(O)CC[C@H]2[C@@H]3CCC4=CC(=O)C=C[C@]4(C)[C@@]3(F)[C@@H](O)C[C@@]21C` [isoflupredone-acetate] (10 µM) had a morphology score in assay [1] of 0.155. In addition, in assay [2], the SARS-CoV-2 infection rate was 98% (inactive).
